Values joined by “and” are separate entries in the source; they are usually repeats but may differ in a detail not shown here. Equal values may be shown once. Screen size: about 5,500 compounds; about 2,000 (36%) were called active. Roughly 18% stayed inconclusive and do not appear here. Cut-off read from the data, not from the text of the source: active = normalized growth mostly below about 0.91 (no sharp cut-off); inconclusive = no clear call, values can overlap the other calls; inactive = mostly above about 0.92. Some of the results follow.
Assay: chemical genetic growth profiling, strain panel (AID 1159580);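 note: tested at 20 µM; growth read once vehicle control cultures reached saturation at 30 °C; 1 = growth at the plate median or of vehicle wells; lower values mean less growth of the strain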
Conditions: S. cerevisiae deletion strains, growth OD

Measured: normalized growth

CC(=O)N[C@@H](CC(C)C)C(=O)O
inactive: locus YAL013W, strain DEP1, hits give low values 0.983 | locus YAL021C, strain ccr4, hits give low values 1 | locus YAL026C, strain drs2, hits give low values 0.989 | locus YAL030W, strain snc1, hits give low values 1 | locus YBL061C, strain skt5, hits give low values 0.986 | locus YBR009C, strain hhf1, hits give low values 0.99 | locus YBR021W, strain FUR4, hits give low values 1 | locus YBR023C, strain chs3, hits give low values 1 | locus YBR171W, strain sec66, hits give low values 0.981 | locus YBR229C, strain ROT2, hits give low values 0.996 | locus YBR231C, strain swc5, hits give low values 0.972 | locus YBR279W, strain paf1, hits give low values 1 | locus YCL011C, strain gbp2, hits give low values 1.01 | locus YCL016C, strain dcc1, hits give low values 0.995 | locus YCL029C, strain bik1, hits give low values 0.97 | locus YCL069W, strain vba3, hits give low values 0.996 | locus YCR088W, strain abp1, hits give low values 1 | locus YDL005C, strain med2, hits give low values 0.991 | locus YDL035C, strain GPR1, hits give low values 0.985 | locus YDL040C, strain nat1, hits give low values 0.988 | locus YDL074C, strain BRE1, hits give low values 1.02 | locus YDL101C, strain DUN1, hits give low values 0.994 | locus YDL134C, strain PPH21, hits give low values 0.987 | locus YDL185W, strain tfp1, hits give low values 0.944 | locus YDL192W, strain arf1, hits give low values 0.986 | locus YDR001C, strain nth1, hits give low values 1 | locus YDR069C, strain doa4, hits give low values 0.971 | locus YDR101C, strain arx1, hits give low values 0.989 | locus YDR137W, strain rgp1, hits give low values 1 | locus YDR150W, strain NUM1, hits give low values 0.983 | locus YDR159W, strain sac3, hits give low values 0.961 | locus YDR162C, strain NBP2, hits give low values 0.981 | locus YDR195W, strain ref2 0.948 | locus YDR297W, strain sur2, hits give low values 0.991 | locus YDR318W, strain mcm21, hits give low values 0.97 | locus YDR334W, strain swr1, hits give low values 0.989 | locus YDR335W, strain msn5, hits give low values 0.987 | locus YDR388W, hits give low values 0.989 | locus YDR392W, strain spt3, hits give low values 1.02 | locus YDR502C, strain sam2, hits give low values 0.972 | locus YEL003W, strain gim4, hits give low values 0.989 | locus YEL037C, strain rad23, hits give low values 0.994 | locus YEL061C, strain CIN8 (second series), hits give low values 0.986 | locus YEL061C, strain CIN8, hits give low values 0.993 | locus YER015W, strain faa2, hits give low values 0.993 | locus YER016W, strain bim1, hits give low values 1.01 | locus YER110C, hits give low values 0.97 | locus YER111C, strain swi4, hits give low values 0.988 | locus YER155C, strain BEM2 (second series), hits give low values 0.98 | locus YER155C, strain BEM2, hits give low values 0.992 | locus YER167W, strain BCK2, hits give low values 0.98 | locus YFR010W, strain ubp6, hits give low values 0.98 | locus YGL078C, strain dbp3, hits give low values 0.975 | locus YGL086W, strain mad1, hits give low values 0.996 | locus YGL167C, strain pmr1, hits give low values 0.972 | locus YGL173C, strain kem1, hits give low values 0.97 | locus YGL227W, strain vid30, hits give low values 0.98 | locus YGL240W, strain doc1, hits give low values 0.972 | locus YGL248W, strain PDE1, hits give low values 1.01 | locus YGL253W, strain hxk2, hits give low values 0.986 | locus YGR135W, strain pre9, hits give low values 0.945 | locus YGR252W, strain gcn5, hits give low values 1 | locus YHR013C, strain ard1, hits give low values 1.01 | locus YHR027C, strain rpn1, hits give low values 1 | locus YHR030C, strain SLT2, hits give low values 0.975 and 1.04 | locus YHR079C, strain IRE1 (second series), hits give low values 0.985 | locus YHR079C, strain IRE1, hits give low values 1.02 | locus YHR094C, strain hxt1, hits give low values 0.984 | locus YHR129C, strain ARP1, hits give low values 0.992 | locus YHR142W, strain chs7, hits give low values 0.992 | locus YHR200W, strain rpn10, hits give low values 0.978 | locus YIL066C, strain RNR3, hits give low values 1.01 | locus YIL073C, strain SPO22, hits give low values 0.849 | locus YIL125W, strain kgd1, hits give low values 0.992 | locus YIR030C, strain dcg1, hits give low values 0.969 | locus YJL092W, strain hpr5, hits give low values 0.989 | locus YJL095W, strain BCK1 (second series), hits give low values 0.98 | locus YJL095W, strain BCK1, hits give low values 1.04 and 1.03 | locus YJL115W, strain asf1, hits give low values 1 | locus YJL129C, strain trk1, hits give low values 0.959 | locus YJL134W, strain LCB3, hits give low values 0.984 | locus YJL154C, strain vps35, hits give low values 0.994 | locus YJL164C, strain tpk1, hits give low values 1.01 | locus YJL166W, strain qcr8, hits give low values 0.972 | locus YJL168C, strain set2, hits give low values 0.997 | locus YJL187C, strain SWE1 (second series), hits give low values 1.02 | locus YJR043C, strain POL32, hits give low values 1.02
